Bioassay records as filed in PubChem BioAssay.
Only a selection was taken, and hits are over-represented in it overall.
TDP1 cell noCPT – qHTS for Inhibitors of human tyrosyl-DNA phosphodiesterase 1 (TDP1): qHTS in cells in absence of CPT; DT40 Tdp1-/- hTDP1 cells, no CPT, ATP luminescence, 48 h; Potency, µM (highest dose often 46.2 µM), for the others: at the highest dose activity change, negative = growth inhibition, hits mostly inhibitors; 420,000 compounds, 15% hits; further: potency means the concentration at half of the fitted maximal effect; nearly all actives have a fitted effect of over 55% in size
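Camptothecin absent (DMSO only). Human TDP1-complemented DT40 knockout cells, 400 cells/well, 37 °C for minimum 48 hr; ATP measured via CellTiter-Glo, 30 min dark incubation, luminescence.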
HT1080-NT tox – qHTS for induction of synthetic lethality in tumor cells producing 2HG: qHTS for the HT-1080-NT fibrosarcoma cell line. Potency, µM (titrated, usually from 46.1 µM), inactives show top-dose activity, negative = less viability, usual class: cytotoxic. 360,000 compounds, 1.6% hits. HT-1080-NT fibrosarcoma viability, CellTiter-Glo ATP luminescence, 48 h;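 further: NT is the 2HG producing partner of a matched IDH1 knockdown line; potency means the concentration at half of the fitted maximal effect; 0% = DMSO-treated cells and -100% = media-only wells without cells; nearly all actives have a fitted effect of over 55% in size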
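750 cells/well, RPMI + 5% FBS; 2 h settle, compound pin-transfer, 48 h at 37 degrees C. CellTiter-Glo 10 min RT, luminescence. Normalized to DMSO and media-only wells.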
DT40 TDP1 CPT – qHTS for Inhibitors of human tyrosyl-DNA phosphodiesterase 1 (TDP1): qHTS in cells in presence of CPT; chicken DT40 Tdp1-/-;hTDP1 cells + 20 nM CPT, ATP luminescence, 48 h; Potency, µM (series often up to 46.2 µM), for the others: at the highest dose activity change, negative = growth inhibition, hits mostly inhibitors; 420,000 compounds, 12% hits; AID 686979, 2013; further: potency means the concentration at half of the fitted maximal effect; nearly all actives have a fitted effect of over 55% in size
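Chicken DT40 Tdp1-/- cells complemented with human TDP1, 400 cells/well, exposed to compounds plus 20 nM camptothecin for at least 48 h at 37 C; viability read as ATP content by CellTiter-Glo luminescence.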
HT1080 IDH1KD tx – qHTS for induction of synthetic lethality in tumor cells producing 2HG: qHTS for the HT-1080-IDH1KD cell line; 360,000 compounds, 2% hits; HT-1080 IDH1 knockdown viability, ATP luminescence, 48 h; Potency, µM (doses to about 46.1 µM), for inactives: top-dose activity, negative = toxicity, most hits filed as cytotoxic; AID 686971, 2013;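 further: potency means the concentration at half of the fitted maximal effect; 0% = DMSO wells and -100% = cell-free medium wells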
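Knockdown cells (IDH1KD HT-1080) received compounds 2 h after plating at 750 cells/well and were kept 48 h at 37 °C in 5% FBS RPMI. A CellTiter-Glo luminescence read gave % activity for curve fitting.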
12-LOX inh – Primary qHTS assay for inhibitors of human arachidonate 12S-lipoxygenase (ALOX12): Round 2; Polyunsaturated fatty acid lipoxygenase ALOX12 (Homo sapiens), P18054; purified 12hLO, xylenol orange hydroperoxide absorbance; Potency, µM (highest dose often 108 µM), for inactives: top-dose activity change, negative = inhibition, usual class: inhibitors; 580,000 compounds, 1.1% hits; further: potency means the concentration at half of the fitted maximal effect
Target sequence (P18054 whole entry, looked up): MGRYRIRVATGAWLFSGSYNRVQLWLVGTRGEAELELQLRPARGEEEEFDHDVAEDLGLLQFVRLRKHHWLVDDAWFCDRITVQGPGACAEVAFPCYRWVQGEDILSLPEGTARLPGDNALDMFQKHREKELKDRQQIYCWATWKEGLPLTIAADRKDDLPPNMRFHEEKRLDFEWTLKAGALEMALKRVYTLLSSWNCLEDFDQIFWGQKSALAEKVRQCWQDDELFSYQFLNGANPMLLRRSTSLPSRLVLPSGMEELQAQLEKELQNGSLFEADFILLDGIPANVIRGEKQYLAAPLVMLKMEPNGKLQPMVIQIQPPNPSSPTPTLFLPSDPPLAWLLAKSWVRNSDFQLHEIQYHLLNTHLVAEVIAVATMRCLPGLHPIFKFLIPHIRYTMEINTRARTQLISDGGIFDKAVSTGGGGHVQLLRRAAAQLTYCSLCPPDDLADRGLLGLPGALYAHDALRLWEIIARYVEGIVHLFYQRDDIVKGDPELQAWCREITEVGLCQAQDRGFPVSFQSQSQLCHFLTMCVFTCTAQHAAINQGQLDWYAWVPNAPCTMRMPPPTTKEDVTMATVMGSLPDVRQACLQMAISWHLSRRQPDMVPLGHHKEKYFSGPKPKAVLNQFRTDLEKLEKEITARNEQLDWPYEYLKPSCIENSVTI
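Hydroperoxide product was detected by ferrous iron/xylenol orange as the 573 to 405 nm absorbance ratio. Arachidonic acid at 40 uM (final) was turned over for 30 min at room temperature by 150 nM human 12hLO, pH 7.0 Hepes buffer, after 15 min compound preincubation.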
IL1B secr inh – qHTS for Inhibitors of Inflammasome Signaling: IL-1-beta AlphaLISA Primary Screen | activity change, % at 57.5 µM | AID 743279, 2014 | THP-1 LPS/ATP IL-1B secretion, AlphaLISA, 16 h; hits give low values | 360,000 compounds, 4.7% hits; in the data active means activity change below about -50%; inconclusive means mostly about -30% to -49%
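Secreted IL-1B measured by AlphaLISA bead assay after 16 h compound exposure of THP-1 cells; compounds (final up to 57.5 uM) added 1 h before LPS (250 ng/mL) and ATP (1.25 mM) stimulation; lower signal means less secretion.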
Active calls of the source: *; ? = inconclusive; · = not tested or not shown; [ ] = dose if it differs, or a comment. Unless noted, the call rests on the fitted dose curve; in most records, active means well fitted curve in the direction sought with a large enough effect; inconclusive means small, poorly fitted or top-dose-only effect, or another doubt; inactive means no such curve, though single readings can be large; an effect the other way counts as inactive or inconclusive. Unless noted, on the % scale 0 is the no-effect control and ±100 the full control effect.

SMILES | TDP1 cell noCPT | HT1080-NT tox | DT40 TDP1 CPT | HT1080 IDH1KD tx | 12-LOX inh | IL1B secr inh
CN(C)c1ccc(C(=S)N2CCN(c3ccc([N+](=O)[O-])cc3)CC2)cc1 | 21µM* | -14% | 15µM* | -18% | ? | -22
Cc1ccc(CN(C(=O)c2cc(=O)c3cc(Cl)c(C)cc3o2)c2ccccn2)o1 | · | · | · | · | 25µM* | ·
CCCCNC(=O)c1c(CSc2ccc(Cl)cc2)noc1C(=O)NCc1ccccc1 | ? | 0% | 18µM* | 2% | ? | 13
COc1ccc2cc(CN(Cc3ccco3)Cc3nnnn3C3CCCCC3)c(=O)[nH]c2c1 | ? | ? | 26µM* | ? | ? | -51*
O=C(NC(=S)NCc1ccccc1)c1cccc(Cl)c1 | ? | 5% | -6% | 1% | 28µM* | -8
CCOC(=O)CCCOc1cccn2c(=O)c(-c3cc(C)n(-c4ccccc4)n3)c(C)nc12 | · | · | · | · | 61% | ·
Cc1ccc(S(=O)(=O)Oc2cccc([N+](=O)[O-])c2)cc1 | ? | -16% | 10µM* | -18% | 3% | -19
CC[C@@]12C(=O)N(c3cccc(Br)c3)C(=O)N1[C@H](c1ccc(Cl)cc1)[C@@H]1C(=O)N(C3CCCCC3)C(=O)[C@@H]12 | ? | -18% | ? | -1% | 5% | ?
CCn1nccc1C(=O)N1CCCC(c2nn[nH]n2)C1 (configuration not stated) | · | · | · | · | -2% | ·
O=C(CSc1nnc(COc2cccc3cccnc23)o1)c1ccc(F)cc1 | 4.1µM* | 10µM* | 4.1µM* | 5µM* | 7%[57.4 µM] | -3
COc1ccc(OC)c(-c2csc(NC(=O)CSc3ccccc3)n2)c1 | 13µM* | -1% | ? | 1% | ? | ?
Cc1ccc2cc(C#N)c(N3CCN(C(=O)c4ccccc4)CC3)nc2c1 | 10µM* | 0% | 21µM* | -7% | 2% | ?
Fc1ccc(N/N=C/c2ccncc2)c(F)c1 | -21% | -20% | -2% | 27% | ? | -4
Cc1ccc(C)c(NC(=O)Cn2c(=O)n(Cc3ccc4c(c3)OCO4)c(=O)c3oc4ccccc4c32)c1 | 2.9µM* | · | 2.9µM* | · | -25% | ·
COC(=O)c1ccc2nc(NC(=O)C(C)(C)C)sc2c1 | ? | 18µM* | ? | ? | 3% | 0
COC(CNC(=O)c1cc(-c2ccccc2)nc2ccccc12)OC | · | · | · | · | -22% | ·
O=S(=O)(C/C=C/c1ccccc1)c1ccccc1 | · | · | · | · | 50% | ·
Cc1cccc(C(=O)NNC(=S)NC(=O)c2ccccc2)c1 | 21µM* | ? | 18µM* | ? | 122% | ?
CCCNC(=O)c1c(CSc2ccc(Cl)cc2)noc1C(=O)NCc1ccccc1 | ? | -5% | ? | 0% | -24% | ?
COc1ccc(OC)c(S(=O)(=O)Nc2ccc(C(C)=O)cc2)c1 | 18µM* | -1% | 11µM* | ? | 6% | 14
CS(=O)(=O)c1ccc(OCCCN2CCC(C(O)(c3ccccc3)c3ccccc3)CC2)cc1 | · | · | · | · | 1% | ·
CCN1CCN(c2ccc(Cl)cc2NC(=O)c2ccc(-n3nc(C)cc3C)cc2)CC1 | ? | ? | 21µM* | ? | 313% | -64*
Cc1c(C)n(-c2ccccn2)c2ncn3nc(Cc4ccccc4)nc3c12 | · | · | · | · | -2% | ·
Cc1ccc(S(=O)(=O)/N=C2/NC(=O)/C(=C\c3ccco3)S2)cc1 | -30% | 7% | -23% | 4% | ? | 18
CCc1ccccc1NC(=O)c1ccc(S(=O)(=O)N2CCCC2)cc1 | -11% | 10% | 10% | -1% | -6% | 3
SMILES | TDP1 cell noCPT | HT1080-NT tox | DT40 TDP1 CPT | HT1080 IDH1KD tx | 12-LOX inh | IL1B secr inh
CC1=C/C(=C(\c2ccc(O)c(C)c2)c2ccccc2S(=O)(=O)O)C=CC1=O | -5% | 2% | 1% | 4% | 6.3µM* | 7
CC(=O)OC[C@@H]1CN(Cc2ccccc2)C[C@H](n2cnc3c(N4CCOCC4)ncnc32)O1 | -22% | 1% | ? | -5% | 4% | 11
Cc1ccc(C(=O)N/N=C\c2cccnc2)s1 | 7% | 10% | 7% | 10% | 475% | -9
O=[N+]([O-])c1ccc2nc(-c3ccncc3)[nH]c2c1 | ? | 3% | ? | -2% | 9% | 51
COc1ccc(C(C(=O)NC2CCCC2)N(CC2CCCO2)C(=O)Cc2cccs2)cc1OC (configuration not stated) | 8% | -8% | 5% | 1% | 1% | 3
CC(C)(Oc1ccc(Cl)cc1)C(=O)NCC(c1cccs1)N1CCOCC1 (configuration not stated) | 18µM* | -11% | ? | -11% | -30% | -7
Cc1nc(NC(=O)/C=C/c2ccccc2)sc1C(=O)Nc1ccc(Cl)cc1 | ? | ? | ? | ? | -4% | -10
COc1cccc(-n2nnnc2S(C)(=O)=O)c1 | 2.6µM* | ? | 2.1µM* | 7.3µM* | · | -92*
CC(C)N1C(=O)CO[C@H]2CN(C(=O)c3cccnc3)C[C@H]21 | · | · | · | · | 4%[176 µM] | ·
CC(C)CCNC(=O)c1ccc(CNC(N)=O)cc1 | · | · | · | · | -26% | ·
